For orientation: AC50 means the concentration giving half of the maximal activity seen.

Results filed as inconclusive are left out. Calls of active or inactive are those of the source. How the source made its calls, unless noted: active means hit-call score of the fitted dose curve at least 0.9, where 1 is the maximum; inactive means score below 0.9.

Assay [1] in a line: CCTE_Shafer_MEA_acute_spike_number: CCTE's Neural Acute Assay for Total Number of Spikes, Shafer Lab (AID 2284008). In short, it runs like this:
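Total spike count from 40 min recordings before and during compound exposure (0.03-40 uM), given as per-well percent change. Cortical cultures from rat, DIV 13 or 15, 37 C; adaptive detection threshold 8x rms noise.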

Assay [2] is described as follows: CCTE_Shafer_MEA_acute_firing_rate_mean: CCTE's Neural Acute Assay for Mean Firing Rate, Shafer Lab (AID 2284009).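 Further: analyzed for loss of signal so actives lower firing rate relative to DMSO.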 In short, it runs like this: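 Percent change in well-mean firing rate was derived from extracellular spikes detected at 8x rms noise (300-5000 Hz band-pass) before and after a 40-min compound exposure. Cultures were primary rat cortical neurons, tested at 0.03-40 uM.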

The nature of assay [3]: CCTE_Shafer_MEA_acute_burst_number: CCTE's Neural Acute Assay for Single-Electrode Bursts, Shafer Lab (AID 2284013). In short, it runs like this:
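Spontaneous network activity of primary rat cortical neurons was recorded extracellularly on microelectrode arrays at 37 C, with 40-min periods before and during exposure to 0.03-40 uM compound on DIV 13 or 15.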

Assay [4] can be described thus: CCTE_Shafer_MEA_acute_burst_duration_mean: CCTE's Neural Acute Assay for Mean Burst Duration, Shafer Lab (AID 2284014).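 Further: hits are decreases in mean burst duration relative to DMSO controls.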 In short, it runs like this:
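Read-out is the per-well percent change in mean burst duration (first to last spike within a single-electrode burst) between 40-min recordings before and after compound. Cultures were primary rat cortical neurons on MEAs, dosed at 0.03-40 uM on DIV 13 or 15.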

Assay [5] can be described thus: CCTE_Shafer_MEA_acute_per_burst_spike_number_mean: CCTE's Neural Acute Assay for Average Number of Spikes Per Burst, Shafer Lab (AID 2284015).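 Further: hits are decreases in mean spikes per burst versus baseline.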 In short, it runs like this:
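Primary rat cortical neurons on 48-well MEA plates, treated on DIV 13 or 15 at 0.03-40 uM. Spontaneous activity recorded 40 min before and 40 min after compound at 37 C; percent change in mean spikes per single-electrode burst per well, fitted in the loss direction versus DMSO.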

Assay [6] in a line: CCTE_Shafer_MEA_acute_interburst_interval_mean: CCTE's Neural Acute Assay for Mean Interburst Interval, Shafer Lab (AID 2284016).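 Further: percent change of mean interburst interval versus each well's own pre-dose baseline; curves fitted for decrease in interburst interval relative to DMSO.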 The gist of the method:
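Primary rat cortical neurons on 16-electrode MEA wells were recorded 40 min at baseline on DIV 13 or 15, then 40 min after compound (0.03-40 uM), at 37 C. Value is percent change in mean interburst interval per well, DMSO as negative control.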

The nature of assay [7]: CCTE_Shafer_MEA_acute_burst_percentage_mean: CCTE's Neural Acute Assay for Percentage of Spikes in a Burst, Shafer Lab (AID 2284017). In short, it runs like this: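 Primary rat cortical neurons on 16-electrode MEA wells; 40 min baseline recorded at DIV 13 or 15, then 40 min after compound (0.03-40 uM) at 37 C. Well-mean fraction of spikes in single-electrode bursts; percent change from baseline, DMSO as negative control.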

Assay [8] in a line: CCTE_Shafer_MEA_acute_burst_percentage_std: CCTE's Neural Acute Assay for Standard Deviation of Burst Percentage, Shafer Lab (AID 2284018).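 Further: fitted in the negative direction so actives lower burst percentage SD.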 The gist of the method:
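Value is percent change from baseline in the across-electrode SD of spikes-in-bursts percentage, wells with >/= 10 active electrodes. Acute 40-min exposure to 0.03-40 uM on DIV 13 or 15 rat cortical cultures, recorded at 37 C after 40-min baseline.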

Assay [9] can be described thus: CCTE_Shafer_MEA_acute_per_network_burst_spike_number_mean: CCTE's Neural Acute Assay for Average Number of Spikes in a Network Burst, Shafer Lab (AID 2284019). In short, it runs like this:
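Read-out is mean spike count per network burst, taken as percent change between a 40-min pre-exposure and a 40-min post-exposure recording per well. Rat primary cortical neurons on MEAs at 37 C, DIV 13 or 15; compounds at 0.03-40 uM.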

A short description of assay [10]: CCTE_Shafer_MEA_acute_per_network_burst_spike_number_std: CCTE's Neural Acute Assay for Standard Deviation of Number of Spikes in a Network Burst, Shafer Lab (AID 2284020).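 Further: fitted for decrease in spike-number SD versus DMSO so actives lower it.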 In short, it runs like this: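 Spontaneous network activity of primary rat cortical neurons is recorded extracellularly before and after a 40-min compound exposure (0.03-40 uM) at 37 C. The endpoint is the well's percent change in burst spike-number SD.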

A short description of assay [11]: CCTE_Shafer_MEA_acute_per_network_burst_electrodes_number_mean: CCTE's Neural Acute Assay for Mean Number of Electrodes in a Network Burst, Shafer Lab (AID 2284021).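 Further: curves fitted for decreases only so hits reduce electrodes per burst.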 The gist of the method:
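Percent change from baseline was computed as mean electrode count per network burst, comparing 40 min recordings before and during compound (0.03-40 uM) exposure. Cultures were rat cortical neurons at DIV 13 or 15, recorded on MEAs at 37 C with an adaptive 8x rms threshold.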

Assay [12] in a line: CCTE_Shafer_MEA_acute_cross_correlation_area: CCTE's Neural Acute Assay for Area of Cross Correlation, Shafer Lab (AID 2284024).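 Further: area under pooled inter-electrode spike cross-correlation near zero lag as percent change from own baseline; curves fitted for loss of cross-correlation area so actives lower synchrony.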 The gist of the method:
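Percent change in well-wide cross-correlation area (window around zero lag) between 40 min baseline and 40 min post-compound recordings, 37 C; rat cortical cultures on MEA at DIV 13 or 15, dosed 0.03-40 uM, wells needing >/= 10 active electrodes.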

The nature of assay [13]: CCTE_Shafer_MEA_acute_synchrony_index: CCTE's Neural Acute Assay for Synchrony, Shafer Lab (AID 2284027).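 Further: fitted for loss of signal so actives lower synchrony relative to DMSO.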 In short, it runs like this: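 Readout is percent change in the unitless network synchrony index (0 low, 1 high) between a 40-min baseline and a 40-min recording in compound. Cultures were primary rat cortical neurons on MEAs, treated at 0.03-40 uM on DIV 13 or 15.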

Assay [14] is described as follows: CCTE_Shafer_MEA_dev_firing_rate_mean: CCTE's Neural Network Formation Assay for Mean Firing Rate, Shafer Lab (AID 2284031). In short, it runs like this:
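Rat primary cortical neurons were seeded on multielectrode arrays and treated from plating through day 12, with redosing at each feed. Spontaneous spiking was recorded four times; mean firing rate AUC was fitted downward against DMSO.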

Assay [15] in a line: CCTE_Shafer_MEA_dev_per_burst_spike_percent: CCTE's Neural Network Formation Assay for Percent of Spikes in a Burst, Shafer Lab (AID 2284032). In short, it runs like this: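 Rat primary cortical neurons on 16-electrode MEA wells, dosed from plating day 0 for 12 days with renewal on DIV 5 and 9; spikes-in-bursts percentage averaged over bursting electrodes, collapsed as AUC across days 5, 7, 9, 12; loss direction versus DMSO.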

Assay [16] is described as follows: CCTE_Shafer_MEA_dev_active_electrodes_number: CCTE's Neural Network Formation Assay for Number of Active Electrodes, Shafer Lab (AID 2284040; active means hit-call score of the fitted dose curve at least 0.9, where 1 is the maximum). The gist of the method: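 Primary rat cortical neurons on 16-electrode MEA wells, exposed from day 0 through day 12 with compound renewed at DIV 5 and 9 feeds. Active electrodes (mean firing ≥5 spikes/min) counted at DIV 5, 7, 9, 12; trapezoidal AUC across days, loss-of-signal versus DMSO.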

The nature of assay [17]: CCTE_Shafer_MEA_dev_burst_rate: CCTE's Neural Network Formation Assay for Burst Rate, Shafer Lab (AID 2284042). The gist of the method:
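Rat primary cortical cultures on PEI/laminin MEA; compound from plating, re-dosed at DIV 5, 9 media change. Single-electrode bursts/recording length, well mean of active electrodes; AUC over DIV 5–12 recordings; loss-of-signal vs DMSO.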

Assay [18] is described as follows: CCTE_Shafer_MEA_dev_burst_duration_mean: CCTE's Neural Network Formation Assay for Mean Burst Duration, Shafer Lab (AID 2284045). In short, it runs like this: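 Read-out: average first-to-last-spike interval within single-electrode bursts, averaged over bursting electrodes per well, then summarised as area under the curve across days 5, 7, 9 and 12. Developing rat cortical networks were exposed from day 0.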

Assay [19] can be described thus: CCTE_Shafer_MEA_dev_interburst_interval_mean: CCTE's Neural Network Formation Assay for Mean Interburst Interval, Shafer Lab (AID 2284046).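 Further: well-mean interburst interval of bursting electrodes as AUC over four recording days; curve fitted for decrease in interburst interval relative to DMSO.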 In short, it runs like this:
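Rat cortical neurons, 1.5 x 10^5 cells/well, 48-well MEA; compound from day 0 through DIV 12, media and treatment renewed DIV 5/9. Recordings DIV 5, 7, 9, 12; well-mean interburst interval → trapezoidal AUC, loss direction vs DMSO.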

Assay [20] in a line: CCTE_Shafer_MEA_dev_inter_network_spike_interval_mean: CCTE's Neural Network Formation Assay for Mean Inter-network Spike Interval, Shafer Lab (AID 2284047). The gist of the method: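 Primary rat cortical neurons on PEI-coated 48-well MEAs (16 electrodes/well) were exposed from plating day 0 to DIV 12, with dosing renewed at DIV 5 and 9. Recordings at DIV 5, 7, 9, 12 were collapsed by trapezoidal AUC, loss-of-signal fit vs DMSO.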

Assay [21] is described as follows: CCTE_Shafer_MEA_dev_network_spike_number: CCTE's Neural Network Formation Assay for Number of Network Spikes, Shafer Lab (AID 2284048).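 Further: synchronized bursts across electrodes counted on days 5 7 9 12 and integrated as AUC.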 In short, it runs like this: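 Developing networks of primary rat cortical neurons are treated over 12 days starting at plating, with media and compound fully replaced on DIV 5 and 9. Network spike counts from four recording days are integrated as trapezoidal AUC.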

Assay [22] can be described thus: CCTE_Shafer_MEA_dev_network_spike_peak: CCTE's Neural Network Formation Assay for Mean Number of Electrodes in Network Spike, Shafer Lab (AID 2284049). In short, it runs like this:
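Rat cortical primary culture, 1.5 x 10^5 cells/well, 48-well MEA (16 electrodes/well). Dosing day 0 through DIV 12, full media/compound exchange DIV 5, 9. AxIS adaptive spike detection; AUC over days 5/7/9/12; loss-of-signal vs DMSO.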

Assay [23] in a line: CCTE_Shafer_MEA_dev_spike_duration_mean: CCTE's Neural Network Formation Assay for Mean Spike Duration, Shafer Lab (AID 2284051).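 Further: mean network spike duration pooled as area under curve over DIV 5 to 12 recordings.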 The gist of the method:
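Rat cortical primary cultures, 48-well MEA (16 electrodes/well); compound from plating, renewed DIV 5, 9. Network spike duration (AxIS adaptive detector) recorded DIV 5/7/9/12, combined as trapezoidal AUC; loss direction vs DMSO.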

The nature of assay [24]: CCTE_Shafer_MEA_dev_network_spike_duration_std: CCTE's Neural Network Formation Assay for Standard Deviation of Network Spike Duration, Shafer Lab (AID 2284052).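 Further: hits are decreases in network spike duration SD versus DMSO vehicle.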 In short, it runs like this:
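Rat cortical cultures, 1.5 x 10^5 cells/well, exposed continuously from plating to DIV 12 with media/compound renewal at DIV 5, 9. Spontaneous activity recorded DIV 5/7/9/12, AxIS adaptive spike detector; AUC across days; negative direction vs DMSO.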

`CP(=O)(O)CCC(N)C(=O)O` (centres undefined): the call in [1], in assay [2], in [3], in assay [6], in [7] and in [8] was inactive. The result in [9], in assay [10], in assay [11], in assay [12], in assay [13] and in assay [14] was inactive. Moreover, the call in [15], in assay [16], in assay [17], in [18], in [19] and in assay [20] was inactive. The call in assay [21], in assay [22], in assay [23] and in [24] was inactive. Further, the AC50 is 35 µM (active) in assay [4] and 50 µM (active) in [5].

For the origin of these results see PubChem BioAssay (EPA / NIEHS).
